KB-V1 MDR tox: qHTS assay for MDR1-selective chemotherapeutics: Primary screen using the drug-selected MDR subline cells KB-V1; KB-V1 MDR cells viability, CellTiter-Glo, 72 h; Potency, µM (top dose mostly 46.1 µM), actives largely listed as cytotoxic; 400,000 tested, 3.4% active; AID 1347076, 2019; further: on the % scale 0 is the no-effect control and ±100 the full control effect; nearly all actives have a fitted effect of over 60% in size
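qHTS viability screen in drug-selected KB-V1 MDR cells: 72 h compound treatment at 37 degrees C, ATP luminescence end point.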
HT1080 IDH1KD tx: qHTS for induction of synthetic lethality in tumor cells producing 2HG: qHTS for the HT-1080-IDH1KD cell line | HT-1080 IDH1 knockdown viability, ATP luminescence, 48 h | 360,000 tested, 2% active | Potency, µM (doses to about 46.1 µM), for the others: top-dose activity, negative = toxicity, usual class: cytotoxic;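 further: 0% = DMSO wells and -100% = cell-free medium wells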
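After a 2 h attachment period, IDH1KD HT-1080 cells took pin-transferred compound for 48 h at 37 °C; ATP-based luminescence after 10 min room-temperature reagent incubation reported viability.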
HT1080-NT tox: qHTS for induction of synthetic lethality in tumor cells producing 2HG: qHTS for the HT-1080-NT fibrosarcoma cell line. HT-1080-NT fibrosarcoma viability, CellTiter-Glo ATP luminescence, 48 h. Potency, µM (highest dose often 46.1 µM), without a hit: at the highest dose activity, negative = less viability, usual class: cytotoxic. AID 686970, 2013. 360,000 tested, 1.6% active;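 further: NT is the 2HG producing partner of a matched IDH1 knockdown line; 0% = DMSO-treated cells and -100% = media-only wells without cells; nearly all actives have a fitted effect of over 55% in size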
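Viability of the 2HG-overproducing fibrosarcoma line after 48 hours of compound exposure at 37 degrees C was determined by luminescence with CellTiter-Glo, and concentration-effect curves were then fitted and categorized.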
MCF10A rerep: A quantitative high throughput screen for small molecules that induce DNA re-replication in MCF 10a normal breast cells. Potency, µM (doses to about 46.1 µM), for inactives: at the top dose activity, positive = re-replication, actives largely listed as activators. 350,000 tested, 2.9% active. MCF 10A DNA re-replication, Hoechst nuclear intensity, 48 h. AID 624296, 2012; further: % of control where 0% means no effect; nearly all actives have a fitted effect of over 50% in size
SW480 rerep: A quantitative high throughput screen for small molecules that induce DNA re-replication in SW480 colon adenocarcinoma cells; SW480 DNA re-replication, Hoechst DNA content imaging, 48 h; AID 624297, 2012; 340,000 tested, 1.8% active; Potency, µM (series often up to 46.1 µM), for inactives: at the top dose re-replication activation, actives largely listed as activators; further: % of control where 0% means no effect; nearly all actives have a fitted effect of over 55% in size
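Readout is total intensity of Hoechst-stained nuclei, excited at 405 nm and collected at 500-530 nm. Compound treatment lasted 48 hr at 37 C in 5% CO2 before staining.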
KB-3-1 tox: qHTS assay for MDR1-selective chemotherapeutics: Primary screen using the parental adenocarcinoma cell KB-3-1; Potency, µM (highest dose often 46.1 µM), actives largely listed as cytotoxic; KB-3-1 viability, CellTiter-Glo ATP luminescence, 72 h; AID 1347075, 2019; 400,000 tested, 1.4% active; further: on the % scale 0 is the no-effect control and ±100 the full control effect; nearly all actives have a fitted effect of over 60% in size
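Here the drug-naive KB-3-1 line serves as comparator for MDR sub-line selectivity; cells received compound titrations, 72 h at 37 °C, then CellTiter-Glo readout.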
Starred values were filed as active, the others as inactive; i = inactive; ? = inconclusive; / = not tested or not shown. A selection: hits, their analogues and other compounds. The true share with any hit is near 8%. The call rests on the fitted dose curve; in most records, active means well fitted curve in the direction sought with a large enough effect; inconclusive means small, poorly fitted or top-dose-only effect, or another doubt; inactive means no such curve, though single readings can be large; an effect the other way counts as inactive or inconclusive. Potency means the concentration at half of the fitted maximal effect.

SMILES | KB-V1 MDR tox | HT1080 IDH1KD tx | HT1080-NT tox | MCF10A rerep | SW480 rerep | KB-3-1 tox
CCCN(CCC)S(=O)(=O)c1ccc(C(=O)OCCN2C(=O)c3cccc4c(N5CCOCC5)ccc(c34)C2=O)cc1 | 14.6µM* | 19.9% | 11.5% | -13.7% | -383.1% | i
CCCCOc1ccc(C2=NC(c3ccncc3)=Nc3ccc(OCC)cc3N2)cc1 | ? | / | / | / | / | i
Cc1ccc(NC(=O)c2sc(Cl)nc2-c2ccccc2)cc1 | i | -13.4% | -2.0% | ? | 0.1% | ?
Cc1ccc(C)c(NC(=O)CSc2nc(N)c(NC(=O)c3cccs3)c(=O)[nH]2)c1 | i | 8.4% | 10.8% | 0.6% | -8.8% | i
COc1ccccc1NC(=O)CN(C)S(=O)(=O)c1cccc2cccnc12 | i | 0.0% | 3.3% | 0.0% | -4.9% | i
Cc1ccc(CN2C(=O)[C@@H]3Cc4c([nH]c5ccccc45)C(C)(C)N3C2=O)cc1 | ? | / | / | ? | -9.9% | ?
COc1ccccc1CNC(=O)[C@H](C)NC(=O)[C@@H]1Cc2ccccc2CN1 | i | 6.4% | -2.8% | 1.3% | ? | i
COc1ccc(/C=N/OCC(=O)NC(c2ccccc2)c2ccccc2)c(OC)c1 | 23.1µM* | -7.8% | -1.1% | ? | 3.4% | i
CCN(CC)CCOc1ncnc2c1oc1ccccc12 | i | -2.2% | -5.5% | ? | -15.4% | i
COc1ccc(OC(=O)C(C)N2C(=O)c3ccccc3C2=O)cc1 (stereo not drawn) | i | -3.2% | -7.6% | -0.3% | -4.9% | i
Cc1[nH]c2ccccc2c1/C=C/c1nc2ccccc2c(=O)n1CCO | 11.6µM* | -24.1% | ? | ? | ? | 11.6µM*
COC(=O)c1c(NC(=O)CN2C(=O)NC3(CCCCC3C)C2=O)sc2c1CCC2 (stereo not drawn) | i | ? | -27.4% | 0.0% | 4.7% | 10.3µM*
CC(=O)c1ccc(NC(=O)C2=CC(c3ccc(C)cc3)=NS(=O)(=O)N2C)cc1 | i | / | / | / | / | i
O=C(c1cccc(S(=O)(=O)NCc2ccccc2)c1)N1CCN(c2cccc(C(F)(F)F)c2)CC1 | 16.4µM* | ? | ? | ? | ? | ?
O=C(CSc1nc2ccccc2nc1N1CCCCC1)N1CCN(c2ccccc2)CC1 | 20.6µM* | -7.1% | -18.1% | 4.11µM* | 0.9% | ?
Cc1cccc(N2C(=O)N(CC(=O)C(C)(C)C)c3ccccc3S2(=O)=O)c1C | i | / | / | / | / | i
O=C1[C@@H]2[C@H]3CC[C@H](C3)[C@@H]2C(=O)N1O | i | 8.7% | 12.9% | 1.16µM* | ? | i
CC(=O)Nc1ccc(C=NNc2ccc([N+](=O)[O-])cn2)cc1 | i | -9.5% | 5.6% | 9.6% | -0.2% | i
CC(NC(N)=O)C(=O)Nc1ccc(Cl)c(S(=O)(=O)Nc2ccc(Cl)cc2)c1 (stereo not drawn) | i | -1.8% | 13.4% | 1.5% | -3.2% | i
NC(=O)c1sc2nc3c(c(-c4cccnc4)c2c1N)CCC3 | i | -1.0% | 2.5% | -0.2% | 1.8% | i
CCc1ccccc1NC(=O)C(=O)c1cc(C)n(-c2ccccc2F)c1C | i | / | / | / | / | i
Cc1cc(C)cc(C(=O)N(c2ccccn2)C(C)c2ccco2)c1 (stereo not drawn) | 13µM* | 1.3% | 6.1% | 14.0% | 0.4% | i
CO/N=C/C(=N\Nc1ccc(C)cc1)C(=O)c1ccc(OC)cc1 | 4.61µM* | 2.91µM* | ? | 2.59µM* | ? | 5.17µM*
CCOC(=O)C1CCCN(C(=O)c2cc3cc(Br)ccc3oc2=O)C1 (stereo not drawn) | i | 4.5% | -10.9% | 5.2% | 6.31µM* | i
COc1ccccc1NC(=O)c1ccc(-c2nc(COc3ccc(C)cc3)c(C)o2)cc1 | ? | / | / | / | / | i
SMILES | KB-V1 MDR tox | HT1080 IDH1KD tx | HT1080-NT tox | MCF10A rerep | SW480 rerep | KB-3-1 tox
CCOc1ccc(-n2c(SCC(=O)N3CCc4ccccc43)nc3c([nH]c4ccccc43)c2=O)cc1 | ? | / | / | / | / | i
CC(C)(C)c1ccc(C(=O)NC(=S)NNC(=O)c2cccs2)cc1 | ? | ? | ? | ? | 68.8% | 2.59µM*
Cc1cc(S(=O)(=O)Nc2cc3c(cc2Cl)n(C)c(=O)c(=O)n3C)ccc1F | i | / | / | / | / | i
COc1ccc2c(C)nc(Nc3nc(C)cc(C)n3)nc2c1 | ? | 0.891µM* | 0.447µM* | 23.9% | 5.17µM* | i
CCOc1ccc(-c2cnc3n2CCC3)cc1 | ? | -1.0% | -1.6% | 9.1% | 9.2µM* | ?
COCCNc1nc(SCC(=O)N2CCN(c3ccccc3)CC2)nc2ccccc12 | 9.2µM* | -18.4% | 1.1% | -4.5% | -1.1% | i
Cn1nc(-c2ccccc2F)c2cc(C(=O)NCc3cccc(Cl)c3)sc21 | i | / | / | / | / | i
CO/N=C/C(=N\Nc1ccc(OC)cc1)C(=O)c1ccc(F)cc1 | i | ? | 17.7% | ? | 26.3% | i
O=C1CN(c2nc(-c3ccccc3)c3cc(Cl)ccc3n2)c2ccccc2N1 | i | 4.1% | 5.3% | 0.0% | ? | i
O=C(N/N=C/c1ccco1)c1cc(-c2ccncc2)nc2ccccc12 | i | ? | ? | ? | 16.4µM* | ?
Cc1cccc(C(=O)Nc2cccc(C(=O)OCc3cc(=O)n4ccsc4n3)c2)c1 | i | / | / | / | / | i
COc1cc(OC)c(NC(=O)C(C)n2c(=O)cc(-c3ccccc3)c3c(C)nn(C)c32)cc1Cl (stereo not drawn) | i | / | / | / | / | i
O=C(NCc1ccco1)c1nc2c(nnn2Cc2ccccc2Cl)c(=O)[nH]1 | i | ? | 17.8µM* | 7.4% | -0.3% | ?
O=C(NCc1ccco1)C1Cc2c(-c3cccc(F)c3)ccnc2O1 (stereo not drawn) | 4.61µM* | 0.731µM* | ? | / | / | 1.16µM*
COc1ccc(-c2nn(-c3ccccc3)cc2/C=N/Nc2ccc3ccccc3n2)cc1OC | ? | -2.2% | -4.0% | ? | 25.9µM* | i
O=c1[nH]c2cc3c(cc2cc1CN(Cc1nnnn1C1CCCC1)C1CCCC1)OCCO3 | i | -25.8% | 1.1% | -6.2% | -3.3% | 23.1µM*
COc1ccc(-c2noc(C3CCCN(S(=O)(=O)c4cccc(Cl)c4C)C3)n2)cc1OC (stereo not drawn) | 18.4µM* | 11.3% | 3.6% | ? | 4.2% | i
Cc1cccc(C(=O)NCC(=O)OCc2cc(=O)n3nc(CC(C)C)sc3n2)c1 | i | / | / | / | / | i

Screening results (PubChem BioAssay)
